Shown are actives, neighbours in structure and some others; about 1.1% of the full set was active somewhere.
AmpC inh no detg – inhibitors of E. coli AmpC beta-lactamase without detergent. P00811. AmpC nitrocefin hydrolysis, absorbance 480 nm, 0.0001% Triton. Potency, µM (highest dose often 57.1 µM), without a hit: at the top dose activity change, negative = inhibition, most hits filed as inhibitors. 0.52% of 330,000 active. AID 485341;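 further: plate controls were no compound for no effect and no enzyme for full effect; nearly all actives have a fitted effect of over 20% in size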
Target sequence (P00811 whole entry, looked up): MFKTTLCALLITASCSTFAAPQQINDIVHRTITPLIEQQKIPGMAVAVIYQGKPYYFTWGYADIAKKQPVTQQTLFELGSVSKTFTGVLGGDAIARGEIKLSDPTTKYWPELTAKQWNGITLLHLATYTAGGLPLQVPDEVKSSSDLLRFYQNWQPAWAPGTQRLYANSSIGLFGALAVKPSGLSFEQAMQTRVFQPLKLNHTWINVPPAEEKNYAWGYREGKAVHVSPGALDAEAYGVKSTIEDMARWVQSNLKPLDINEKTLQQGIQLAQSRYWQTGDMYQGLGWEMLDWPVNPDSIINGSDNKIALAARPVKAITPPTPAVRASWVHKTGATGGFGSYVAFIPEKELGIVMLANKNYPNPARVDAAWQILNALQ
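AmpC (5.3 nM in the dispensed reagent) in 20 mM phosphate pH 7.0 with 0.01% (detergent screen) or 0.0001% Triton X-100 was preincubated with compounds for 15 min at room temperature. Nitrocefin was then added from an 800 uM solution, and hydrolysis was followed at 480 nm.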
VACV mCherry inh – vaccinia inhibition (mCherry reporter); Potency, µM (doses to about 36.5 µM), for inactives: at the highest dose activity change, negative = inhibition, actives largely listed as inhibitors; Vaccinia virus mCherry reporter infection, fluorescence; 0.63% of 310,000 active; calls by dose curve; tested in A549 cells; further: nearly all actives have a fitted effect of over 35% in size
Vaccinia Venus – vaccinia inhibition (Venus reporter); Vaccinia virus Venus reporter expression, fluorescence; Potency, µM (highest dose often 36.5 µM), for inactives: at the highest dose activity change, negative = inhibition, usual class: inhibitors; 0.46% of 330,000 active; calls by dose curve; tested in A549 cells; further: nearly all actives have a fitted effect of over 30% in size
AmpC inh detg – inhibitors of E. coli AmpC beta-lactamase with detergent | P00811 | AmpC hydrolysis of nitrocefin, absorbance 480 nm, 0.01% Triton | Potency, µM (series often up to 114 µM), for the others: top-dose activity change, negative = inhibition, actives largely listed as inhibitors | 0.041% of 370,000 active | AID 485294;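 further: 0% = no-compound wells and -100% = no-enzyme wells; nearly all actives have a fitted effect of over 25% in size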
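20 mM phosphate pH 7.0 + 0.01% (detergent screen) or 0.0001% Triton X-100; 5.3 nM AmpC reagent; cpd preinc 15 min RT; nitrocefin (800 uM stock) to start; A480 q20 s × 4 min; Activity was normalised to no-enzyme and no-compound control wells.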
* marks the source's active call; other numbers are inactive results; [ ] = dose if it differs, or a comment. Unless noted, the call rests on the fitted dose curve; in most records, active means well fitted curve in the direction sought with a large enough effect; inconclusive means small, poorly fitted or top-dose-only effect, or another doubt; inactive means no such curve, though single readings can be large; an effect the other way counts as inactive or inconclusive. Unless noted, on the % scale 0 is the no-effect control and ±100 the full control effect; potency means the concentration at half of the fitted maximal effect.

`O=C(NCc1ccon1)c1ccc(-c2csc3ccccc23)nc1N1CCC(N2CCCC(CO)C2)CC1` (stereo not drawn) gave VACV mCherry inh -6% and Vaccinia Venus 12%.
COC(=O)C1CCN(Cc2ccc3c(c2)CN(C(=O)c2cc4cc(F)ccc4[nH]2)CCO3)CC1 was read as VACV mCherry inh -5% and Vaccinia Venus 1%.
`CCOc1ccc(/C=C/C(=O)c2cc(Br)ccc(=O)c2O)cc1` gave AmpC inh no detg 32µM*, VACV mCherry inh -28%, Vaccinia Venus -21% and AmpC inh detg inconclusive.
For O=c1[nH]c2ccccc2n1C1CCN(C(CCc2ccccc2)c2nnnn2Cc2ccccc2)CC1 (stereo not drawn) the results were VACV mCherry inh inconclusive and Vaccinia Venus 11µM*.
Screening NC(=O)CC(NC(=O)Cc1ccc(Br)cc1)c1ccc(NCc2ccc(F)c(F)c2)c([N+](=O)[O-])c1 (stereo not drawn) returned AmpC inh no detg -49%, VACV mCherry inh 18µM*, Vaccinia Venus inconclusive and AmpC inh detg 4%.
Screening Nc1nc(N)nc(-c2ccc(Cl)c(Cl)c2)n1 returned AmpC inh no detg -9%, VACV mCherry inh inconclusive, Vaccinia Venus inconclusive and AmpC inh detg 3%.
Screening CCn1c(-c2ccccc2F)nc2cc(NC(C)=O)cc(C(=O)N(C)Cc3ccc4nccnc4c3)c21 returned VACV mCherry inh -13% and Vaccinia Venus -12%.
Screening Oc1ccc(C[C@@H]2CNCCN2CC2CCCCC2)cc1 returned AmpC inh no detg -12%, VACV mCherry inh -19%, Vaccinia Venus -19% and AmpC inh detg -11%.
For O=c1cc(-c2ccc(C3CCCCC3)cc2)[nH][nH]1 the results were AmpC inh no detg 14µM*, VACV mCherry inh 4%, Vaccinia Venus 5% and AmpC inh detg -6%.
Screening O=S(=O)(Nc1c(S(=O)(=O)c2ccccc2)c2nc3ccccc3nc2n1C1CCCCC1)c1ccccc1 returned AmpC inh no detg -18%, VACV mCherry inh 13µM*, Vaccinia Venus 10µM* and AmpC inh detg -6%.
`COc1ccc2c(c1)C1(Nc3ccccc3-c3nc4ccccc4n31)C(=O)N2` (stereo not drawn) gave AmpC inh no detg 20µM* and AmpC inh detg -10%.
Screening COc1ccc(C[C@H]2CN3C(=NC[C@@H]3Cc3ccc(O)cc3)N2C[C@H](C)NC(=O)c2ccc(C)c(Br)c2)cc1 returned AmpC inh no detg -15%, VACV mCherry inh inconclusive, Vaccinia Venus 13µM* and AmpC inh detg 10%.
For Cc1cnc(SCCN2CCOCC2)nc1C1CCCN(C(=O)c2cccc3c(C)c(C)[nH]c23)C1 (stereo not drawn) the results were VACV mCherry inh -18% and Vaccinia Venus 0%.
`Cc1cccc(C)c1Nc1nnc(SCC(=O)c2ccc3c(c2)NC(=O)CO3)s1` gave AmpC inh no detg 25µM*, VACV mCherry inh -12%, Vaccinia Venus -13% and AmpC inh detg -4%.
Screening C=C1C(=O)OC2CC(C)C3C=CC(=O)C3(C)C(O)C12 (stereo not drawn) returned VACV mCherry inh inconclusive and Vaccinia Venus 6.3µM*.
Screening Cc1cc(-c2nnc3n2N=C(c2ccccc2)CS3)n[nH]1 returned AmpC inh no detg -19%, VACV mCherry inh -12%, Vaccinia Venus -19% and AmpC inh detg 6%.
O=C(COc1ccc2ccccc2c1)N1c2ccccc2Sc2ccccc21 was read as AmpC inh no detg -55% and AmpC inh detg -10%.
For CSc1nc(C)cc(OCC(=O)N/N=C/c2ccccc2O)n1 the results were AmpC inh no detg -21%, VACV mCherry inh 11µM*, Vaccinia Venus inconclusive and AmpC inh detg -1%.
CC(CC1C(C#N)=C(N)OC2=C1C(=O)CCC2)c1ccccc1 (stereo not drawn) was read as AmpC inh no detg -30% and AmpC inh detg 2%.
`CC1C(=O)OC(c2ccc(Cl)cc2)C(C)(C)C1=O` (stereo not drawn) gave AmpC inh no detg -9%, VACV mCherry inh -16%, Vaccinia Venus -12% and AmpC inh detg -1%.
CCCCCCCC(=O)N/N=C/c1ccc([N+](=O)[O-])o1 was read as AmpC inh no detg -15% and AmpC inh detg 2%.
`O=C(NCCN1CCOCC1)c1cnn(-c2nccc(-c3cc4ccccc4o3)n2)c1C1CC1` gave VACV mCherry inh -6% and Vaccinia Venus -22%.
`O=C(CSc1n[nH]c(-c2ccccn2)n1)Nc1ccc(F)cc1` gave AmpC inh no detg -29%, VACV mCherry inh 14µM*, Vaccinia Venus inconclusive and AmpC inh detg inconclusive.
COCc1c(C(=O)N2CCN(C3CCCC3)CC2)cnn1-c1nccc(-c2cc(C)sc2C)n1 was read as VACV mCherry inh -12% and Vaccinia Venus -10%.
Screening O=C(c1n[nH]c2c1CCCC2)N1CCOc2ccc(C(O)C3CCCCC3)cc2C1 (stereo not drawn) returned VACV mCherry inh -3% and Vaccinia Venus -2%.
`COc1cc(/C=C/C(=O)c2ccc(O)cc2)ccc1OCC#N` gave AmpC inh no detg -24%, VACV mCherry inh 13µM*, Vaccinia Venus 13µM* and AmpC inh detg inconclusive.
For Oc1ccc(C[C@H]2CNCCN2CCCCC2CCCCC2)cc1 the results were AmpC inh no detg 60%, VACV mCherry inh inconclusive, Vaccinia Venus 11µM* and AmpC inh detg -14%.
For N#CCc1ccc(NC(=O)/C=C/c2ccc([N+](=O)[O-])o2)cc1 the results were AmpC inh no detg -45%, VACV mCherry inh 7.1µM*, Vaccinia Venus inconclusive and AmpC inh detg -8%.
For COc1ccc2nc(SCC(=O)N3CC(=O)Nc4ccccc43)c(C#N)cc2c1 the results were AmpC inh no detg -52%, VACV mCherry inh inconclusive, Vaccinia Venus inconclusive and AmpC inh detg inconclusive.
For CC(=O)Nc1ccc(NC2=C/C(=N/S(=O)(=O)c3cccs3)c3ccccc3C2=O)cc1 the results were AmpC inh no detg -24%, VACV mCherry inh inconclusive, Vaccinia Venus 11µM* and AmpC inh detg -13%.
Screening c1ccc(NN=C2c3ccccc3-c3ccccc32)cc1 returned VACV mCherry inh inconclusive and Vaccinia Venus 14%.
`Oc1ccc(/C=N/Nc2nccnc2Cl)c(O)c1` gave AmpC inh no detg -23%, VACV mCherry inh 2.5µM*, Vaccinia Venus inconclusive and AmpC inh detg 8%.
Screening O=C(NCc1ccccn1)c1cnn(-c2nccc(-c3ccccc3F)n2)c1C1CC1 returned VACV mCherry inh -19% and Vaccinia Venus -3%.
Nc1nc(-c2ccc3c(c2)OCCO3)cs1 was read as AmpC inh no detg -35%, VACV mCherry inh -18%[1.46 µM], Vaccinia Venus 7.1µM* and AmpC inh detg inconclusive.
For COc1ccc(S(=O)(=O)CC(=O)c2cc3cccc(C)c3oc2=O)cc1 the results were AmpC inh no detg -58% and AmpC inh detg 2%.
`Cc1cc(O)c2c(c1O)C(=O)c1c(O)cc(C)c(O)c1C2=O` gave VACV mCherry inh -4% and Vaccinia Venus 6%.
OC(Br)C(O)C(O)N1CCCc2ccccc21 (stereo not drawn) was read as VACV mCherry inh -28% and Vaccinia Venus -26%.
For Oc1c(CN2CCCCC2)cc(COCc2ccccc2)c2cccnc12 the results were AmpC inh no detg 2%, VACV mCherry inh 2.5µM*, Vaccinia Venus inconclusive and AmpC inh detg inconclusive.

Screens as filed in PubChem BioAssay.
